This is a sample that favours compounds with a hit; in the whole collection about 1.9% have one here.
Pf gametocyte: inhibitors of late stage P. falciparum gametocyte viability | P. falciparum stage V gametocytes, ATP luminescence, 24 h | inhibition, % at 10.9 µM | 0.065% of 150,000 active | AID 743093;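 active = inhibition above the mean plus 3 SD of compounds within the control limits, set per campaign, cut at about 38% in these data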;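 also: 0% = DMSO wells and 100% = medium only without gametocytes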
EP2 modulator: EP2 receptor (human) modulation. 0.83% of 260,000 active. induction, % at 25 µM. EP2-expressing cells, cAMP HTRF FRET, PGE2 co-stimulation;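 active = compounds whose cAMP rise, as percent of the full-agonist control response, exceeds 60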;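 also: rat C6 glioma line stably carrying human EP2 under a CMV promoter; the protocol text gives 20 µM as final concentration; 100% = response of wells given 1 µM PGE2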
S1P4 agonist: agonists of human S1P4 receptor; S1P4-expressing cell line, agonist reporter assay; O95977; activation, % at 4.98 µM; AID 1509; 0.35% of 220,000 active; in the data active = activation above about 11%;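 also: 0% = DMSO vehicle and 100% = reference agonist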
S1P4 antag: human S1P4 receptor antagonism; S1P4-expressing cells, antagonist mode, reporter read-out; inhibition, % at 4.98 µM; 0.26% of 220,000 active; in the data active = inhibition above about 29%;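 also: 0% = wells stimulated with agonist and 100% = vehicle wells without agonist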
S1P3 antagonist: antagonists of human S1P3 receptor; 0.27% of 170,000 active; AID 485; inhibition, % at 4.98 µM; CHO S1P3 NFAT-BLA reporter, FRET fluorescence, antagonist mode;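 active = inhibition above the plate cutoff, the mean inhibition of test wells on that plate plus 3 SD, cut at about 28% in these data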;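 also: cells challenged with S1P at its EC80 of 0.8 µM; blue over green emission ratio from cleaved BLA substrate after 4 h stimulation; 0% = S1P-stimulated wells and 100% = unstimulated DMSO-only wells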
Target sequence (Q99500 whole entry, looked up): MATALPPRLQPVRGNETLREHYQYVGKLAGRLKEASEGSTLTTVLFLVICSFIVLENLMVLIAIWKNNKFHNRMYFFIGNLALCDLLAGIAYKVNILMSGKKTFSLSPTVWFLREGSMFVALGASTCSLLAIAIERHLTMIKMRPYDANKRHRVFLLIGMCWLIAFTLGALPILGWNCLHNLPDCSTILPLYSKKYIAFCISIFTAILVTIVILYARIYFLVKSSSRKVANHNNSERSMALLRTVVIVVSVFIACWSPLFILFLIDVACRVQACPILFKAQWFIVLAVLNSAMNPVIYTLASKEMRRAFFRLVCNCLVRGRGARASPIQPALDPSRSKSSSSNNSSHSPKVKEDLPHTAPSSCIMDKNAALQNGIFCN
PGE2 EP2 inh: inhibitors of human EP2 prostaglandin E2 receptor; C6 glioma cells expressing human EP2, cAMP TR-FRET; cells stimulated with saturating PGE2; inhibition, % at 25 µM; 0.52% of 260,000 active; AID 1422;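 active = percent inhibition above 40 after rounding to a whole number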;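 also: rat C6 glioma host cells with rolipram phosphodiesterase inhibitor present; the protocol text gives 20 µM as final concentration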
* = called active by the depositor; · = not tested or not shown; ! = repeats disagree.

SMILES	Pf gametocyte	EP2 modulator	S1P4 agonist	S1P4 antag	S1P3 antagonist	PGE2 EP2 inh
COc1cc(Cn2c(-c3ccc(O)c(OC)c3)nc3ccccc32)ccc1O	-24	55	1	-4	3	5
Cc1cc2cc(CN(Cc3ccco3)C(=S)Nc3ccccc3)c(=O)[nH]c2cc1Cl	·	3	·	·	·	5
COc1ccccc1NC(=O)c1ccccc1NC(=O)c1cc(Cl)ccc1NC(=O)c1ccco1	39*	42	0	2	·	4
CCOC(=O)c1ccc(N=c2sc(C(=O)OC)cc(=O)n2CCCN2CCOCC2)cc1	·	25	0	60*	1	12
CN1/C(=C/c2cccc[n+]2CCO)Sc2ccccc21	-4	·	·	·	·	·
Cc1cccc(NC(=O)c2c(-c3ccccc3)noc2C)n1	6	-55	2	-9	-5	43*
Cc1sc(NC(=O)c2ccccc2)c(C(=O)c2ccccc2)c1C	·	65*	1	-10	7	11
Oc1ccc(Cn2c(-c3ccc(O)cc3)nc3ccccc32)cc1	·	21	·	·	·	47*
Cc1ccc2[nH]c(=O)c(CN(Cc3nnnn3C3CCCCC3)C3CCCCC3)cc2c1	·	69*	·	·	·	5
CC(=O)CSc1ncnc2c1oc1ccccc12	·	62*	0	-18	-14	16
Cc1ccc(O)c(C2=Nc3ccccc3N=C(c3ccco3)C2)c1	·	63*	-1	0	·	17
COCCN1C(=O)C(=O)/C(=C(\O)c2ccc(OC)cc2)C1c1ccc(O)c(OC)c1 (stereo not drawn)	·	11	·	·	·	11
COCC(=O)N(Cc1cc2ccccc2[nH]c1=O)c1cccc(C)c1	·	-152	·	·	·	8
c1ccc(Sc2ncnc3ccccc23)cc1	-2	20	-1	0	3	5
CCN(c1ccccc1)c1nc(C#N)nc(N(CC)c2ccccc2)n1	10	42	0	-11	-4	4
CCn1nc(C)c(CN(CCCn2ccnc2)Cc2ccccc2C)c1C	·	17	·	·	·	3
COc1nccnc1NS(=O)(=O)c1ccc(NC(=S)NC(=O)/C=C/c2ccc(C)cc2)cc1	·	-104	·	·	·	72*
N=C1[C@H](O)[C@]2(I)c3ccccc3N3C(=N)[C@H](O)[C@@H]4c5ccccc5N1[C@@H]4[C@@H]32	·	7	·	·	·	68*
COCCn1c(=NC(=O)C2COc3ccccc3O2)sc2cc(S(N)(=O)=O)ccc21 (stereo not drawn)	-3	-51	3	14	-8	58*
CC1(c2ccccc2)CC(C)(C)N2C(=O)Cc3cccc1c32 (stereo not drawn)	·	62*	0	13	1	5
CCCC(c1nnnn1C(C)(C)C)N(Cc1ccccc1OC)Cc1cc2cc(C)ccc2[nH]c1=O (stereo not drawn)	·	72*	·	·	·	10
O=C(O)C1CCC(=O)N1Cc1ccccc1Cl (stereo not drawn)	-22	13	15*	-17	8	3
Nc1nonc1-c1nc2ccccc2n1Cc1ccc(F)cc1Cl	·	52	-1	-13	78*	·
CC[n+]1c(/C=C2\Sc3cc(C)ccc3N2C)ccc2ccccc21	·	-44	·	·	·	45*
N#Cc1c(NC(=O)CSc2ncccn2)oc(-c2ccccc2)c1-c1ccccc1	21	·	0	-5	·	8
SMILES	Pf gametocyte	EP2 modulator	S1P4 agonist	S1P4 antag	S1P3 antagonist	PGE2 EP2 inh
Cc1nc2c(c(=O)[nH]1)CN(C(=O)Cn1c3ccccc3c(=O)c3ccccc31)CC2	·	2	·	·	·	9
Cc1ccccc1NC(=O)CSc1nc(O)c(C(C)C)c(=O)[nH]1	·	16	·	·	·	12
CCC(c1nnnn1C1CCCC1)N(Cc1ccc(F)cc1)Cc1cc2c(C)ccc(C)c2[nH]c1=O (stereo not drawn)	·	27	·	·	·	7
CN(C)c1ccc(C(=C2C=CC(=[N+](C)C)C=C2)c2ccccc2)cc1	·	11	·	·	·	81*
Cn1c(-c2ccccc2)c(C(=O)CCl)c2ccccc21	-9	21	1	15	4	2
Cc1ccccc1CCN(Cc1cc2cccc(C)c2[nH]c1=O)C(=O)NC1CCCCC1	·	-5	·	·	·	8
O=C(NC1CCCC1)C(c1ccccc1F)N(Cc1ccco1)C(=O)Cc1cccs1 (stereo not drawn)	·	5	·	·	·	9
COC(=O)C1=CN(Cc2ccc(OC)cc2)C=C(C(=O)OC)C1c1ccsc1	-12	61*	0	-2	2	6
O=C(O)c1ccc(Oc2ccccc2)o1	2	70*	-1	6	-16	4
S=c1nc(-c2cccc(Cl)c2)[nH][nH]1	7	26	2	0	-4	15
Cc1ccccc1Cn1c(C(=O)OC(C)C)cc2c1ccn2C	·	53	-1	-5	·	2
O=C(O)c1cccc(CSc2nc(-c3ccc(Cl)cc3)cc(C(F)(F)F)n2)c1	4	64*	0	3	·	12
CCCCCN=C(N)N/N=C/c1c[nH]c2ccc(OC)cc12	·	15	·	·	·	136*!
N#CC1=C(N)SC(N)=C(C#N)C1c1ccc(C(F)(F)F)cc1	·	13	1	-8	-30	49*
CCOC(=O)c1c(-c2ccc(C)c(C)c2)csc1NC(=O)COC	·	93*	·	·	·	9
CC(C(=O)Nc1ccccc1Oc1ccccc1)c1ccccc1 (stereo not drawn)	60*	64*	2	-11	3	6
Cc1ccc(NC(=O)CSc2nc3sc(C)c(C)c3c(=O)[nH]2)cc1	·	-14	·	·	·	12
N=c1oc2cc(O)ccc2cc1C(=O)Nc1ccc(Br)cc1	·	-96	·	·	·	11
CCC(c1nnnn1C(C)(C)C)N(Cc1cc2cc(C)ccc2[nH]c1=O)C1CCCCC1 (stereo not drawn)	·	75*	·	·	·	17
O=C1/C(=C\c2ccccc2)[C@@H](NC2CCCCC2)c2ccccc21	·	-2	·	·	·	58*
Cc1oc(-c2ccccc2)nc1C(=O)Nc1nccs1	-2	7	-1	1	-26	9
COc1nccnc1NS(=O)(=O)c1ccc(NC(=S)NC(=O)/C=C/c2ccc(F)cc2)cc1	22	-64	1	-10	-7	66*
Cc1cc(Cc2cc(C)cc(C(C)(C)C)c2O)c(O)c(Cc2cc(C)cc(C(C)(C)C)c2O)c1	·	7	·	·	·	41*
CCCN1CC=C2C(C1)C(c1ccccc1Cl)C(C#N)=C(N)C2(C#N)C#N (stereo not drawn)	·	-59	·	·	·	10
Cc1cc(C)c2c(=O)n(CC(=O)Nc3cccc(Cl)c3C)sc2n1	17	-68	2	8	-1	44*
CC(C)NC[C@@H](O)c1ccc(O)c(O)c1	·	80*	0	-7	1	9
CCOc1cc(/C=N/NC(N)=O)cc(Br)c1OCc1ccccc1F	1	62*	1	-11	6	5

Bioassay records: PubChem BioAssay, several laboratories
